# According to the supplement of paper PMC10037445:
# The full ranking holds about 2,900 compounds; the median of “NF-kB SEAP reporter activity, fold change vs agonist alone” is about 0.99, and the highest 2% start at about 2.6. Only a selection was taken, and the highest values are over-represented in it overall.
# Experiments:
# [1] = system: RAW-Dual; experiment: NF-kB SEAP reporter activity, fold change vs agonist alone; higher = enhanced NF-kB activity; settings: library stock concentration (final ~1000-fold dilution): 10 mM
# Procedure, shortened: (§1)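 Cytotoxic wells were those whose IncuCyte confluency was below 70% of agonist controls in both mask sets. The cells were RAW-Dual macrophages at 50,000 cells/well in DMEM on 384-well plates, dosed with 50 nL of library stock by pin tool, stimulated with a PRR agonist 1 h later, and kept at 37 °C, 5% CO2 for 20 hours. IRF and NF-κB reporter activity, as fold change over agonist-alone wells, came from supernatant read by QuantiLuc luminescence and QuantiBlue absorbance, respectively.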
# [2] = system: RAW-Dual; experiment: NF-kB SEAP reporter activity, fold change vs agonist alone; cytotoxicity flag (confluency mask): not cytotoxic; higher = enhanced NF-kB activity
# Procedure, shortened: as §1
# [3] = system: RAW-Dual; experiment: NF-kB SEAP reporter activity, fold change vs agonist alone; cytotoxicity flag (confluency mask): cytotoxic (confluency <70% of control); higher = enhanced NF-kB activity
# Procedure, shortened: as §1
# [4] = cytotoxicity flag (confluency mask): not cytotoxic, agonist: Imiquimod (TLR7) […]
# [5] = cytotoxicity flag (confluency mask): not cytotoxic, agonist: MPLA (TLR4) […]
# [6] = agonist: ODN 1826 (TLR9) 0.5 ug/mL
# [7] = agonist: Pam2CSK4 (TLR2/6) 0.1 ug/mL
# [8] = agonist: Pam3CSK4 (TLR2/1) 0.1 ug/mL
# [9] = cytotoxicity flag (confluency mask): cytotoxic (confluency <70% of control), agonist: Imiquimod (TLR7) […]
# [10] = cytotoxicity flag (confluency mask): cytotoxic (confluency <70% of control), agonist: MPLA (TLR4) […]
compound,measurement,setting,value
C[C@@H]1O[C@@H](O[C@H]2[C@H](OC(=O)[C@]34CCC(C)(C)C[C@H]3C3=CC[C@@H]5[C@@]6(C)C[C@H](O)[C@H](O[C@@H]7O[C@H](CO)[C@@H](O)[C@H](O)[C@H]7O)[C@@](C)(CO)[C@@H]6CC[C@@]5(C)[C@]3(C)CC4)O[C@H](CO)[C@@H](O)[C@@H]2O)[C@H](O)[C@H](O)[C@H]1O[C@@H]1OC[C@@H](O)[C@H](O)[C@H]1O,NF-kB SEAP reporter activity,[1]; [4],0.83
same,NF-kB SEAP reporter activity,[1]; [5],1.01
C[C@@H]1O[C@@H](O[C@H]2[C@H](OC(=O)[C@]34CCC(C)(C)C[C@H]3C3=CC[C@@H]5[C@@]6(C)C[C@H](O)[C@H](O[C@@H]7O[C@H](CO)[C@@H](O)[C@H](O)[C@H]7O)[C@@](C)(CO)[C@@H]6CC[C@@]5(C)[C@]3(C)CC4)O[C@H](CO)[C@@H](O)[C@@H]2O)[C@H](O)[C@H](O)[C@H]1O[C@@H]1OC[C@@H](O)[C@H](O)[C@H]1O (library stock concentration (final ~1000-fold dilution): 10 mM),NF-kB SEAP reporter activity,[2]; agonist: LPS (TLR4) 0.1 ug/mL,1.11
same,NF-kB SEAP reporter activity,[2]; [6],0.984
same,NF-kB SEAP reporter activity,[2]; [7],1.04
same,NF-kB SEAP reporter activity,[2]; [8],1.19
CN(C)C(CCOc1cccc2ccccc12)c1ccccc1.Cl (stereo not drawn) (library stock concentration (final ~1000-fold dilution): 10 mM),NF-kB SEAP reporter activity,[3]; agonist: LPS (TLR4) 0.1 ug/mL,1.05
same,NF-kB SEAP reporter activity,[3]; [6],0.655
same,NF-kB SEAP reporter activity,[3]; [7],0.546
same,NF-kB SEAP reporter activity,[3]; [8],0.65
CN(C)C(CCOc1cccc2ccccc12)c1ccccc1.Cl (stereo not drawn),NF-kB SEAP reporter activity,[1]; [9],1.61
same,NF-kB SEAP reporter activity,[1]; [10],0.958
CCCSc1nc(NC2CC2c2ccc(F)c(F)c2)c2nnn(C3CC(OCCO)C(O)C3O)c2n1 (stereo not drawn) (library stock concentration (final ~1000-fold dilution): 10 mM),NF-kB SEAP reporter activity,[3]; agonist: LPS (TLR4) 0.1 ug/mL,1.04
same,NF-kB SEAP reporter activity,[3]; [6],0.615
same,NF-kB SEAP reporter activity,[3]; [7],0.51
same,NF-kB SEAP reporter activity,[3]; [8],0.332
CCCSc1nc(NC2CC2c2ccc(F)c(F)c2)c2nnn(C3CC(OCCO)C(O)C3O)c2n1 (stereo not drawn),NF-kB SEAP reporter activity,[1]; [9],1.05
same,NF-kB SEAP reporter activity,[1]; [10],0.94
Cl.Cl.O=C(O)c1ccc(CN2CCC(CNC3CC3c3ccccc3)CC2)cc1 (stereo not drawn),NF-kB SEAP reporter activity,[1]; [4],1.01
same,NF-kB SEAP reporter activity,[1]; [5],1.05
Cl.Cl.O=C(O)c1ccc(CN2CCC(CNC3CC3c3ccccc3)CC2)cc1 (stereo not drawn) (library stock concentration (final ~1000-fold dilution): 10 mM),NF-kB SEAP reporter activity,[2]; agonist: LPS (TLR4) 0.1 ug/mL,1.01
same,NF-kB SEAP reporter activity,[2]; [6],1.22
same,NF-kB SEAP reporter activity,[2]; [7],0.875
same,NF-kB SEAP reporter activity,[2]; [8],0.786
COc1ccc(S(=O)(=O)Nc2cccnc2Nc2ccc(O)cc2)cc1,NF-kB SEAP reporter activity,[1]; [4],2.48
same,NF-kB SEAP reporter activity,[1]; [5],1.92
COc1cc(Nc2nc3ccccc3nc2NS(=O)(=O)c2ccc(NC(=O)c3ccc(C)c(OC)c3)cc2)cc(OC)c1 (library stock concentration (final ~1000-fold dilution): 10 mM),NF-kB SEAP reporter activity,[2]; agonist: LPS (TLR4) 0.1 ug/mL,2.08
same,NF-kB SEAP reporter activity,[2]; [6],1.04
same,NF-kB SEAP reporter activity,[2]; [7],0.51
same,NF-kB SEAP reporter activity,[2]; [8],0.561
COc1cc(Nc2nc3ccccc3nc2NS(=O)(=O)c2ccc(NC(=O)c3ccc(C)c(OC)c3)cc2)cc(OC)c1,NF-kB SEAP reporter activity,[1]; [4],0.914
same,NF-kB SEAP reporter activity,[1]; [5],0.963
COc1cnc(NS(=O)(=O)c2ccc(N)cc2)nc1 (library stock concentration (final ~1000-fold dilution): 10 mM),NF-kB SEAP reporter activity,[2]; agonist: LPS (TLR4) 0.1 ug/mL,1.22
same,NF-kB SEAP reporter activity,[2]; [6],0.999
same,NF-kB SEAP reporter activity,[2]; [7],1.13
same,NF-kB SEAP reporter activity,[2]; [8],1.19
COc1cnc(NS(=O)(=O)c2ccc(N)cc2)nc1,NF-kB SEAP reporter activity,[1]; [4],0.927
same,NF-kB SEAP reporter activity,[1]; [5],1.02
